Source: PubChem
DT40 TDP1 no CPT: qHTS for Inhibitors of human tyrosyl-DNA phosphodiesterase 1 (TDP1): qHTS in cells in absence of CPT | DT40 Tdp1-/- hTDP1 cells, no CPT, ATP luminescence, 48 h | Potency, µM (series often up to 46.2 µM), inactives show at the top dose activity change, negative = growth inhibition, usual class: inhibitors | 420,000 tested, 15% active | AID 686978, 2013; also: potency is read from the fitted curve at half-maximal effect; nearly all actives have a fitted effect of over 55% in size
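Readout: luminescence from CellTiter-Glo after 30 min in the dark at RT. Cells: DT40 Tdp1-/- with stable hTDP1, 400/well. Exposure: compounds alone, ≥48 hr, 37 °C.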
12-LOX inh: ALOX12 (human) lipoxygenase inhibition; P18054; purified 12hLO, xylenol orange hydroperoxide absorbance; Potency, µM (titrated, usually from 108 µM), for inactives: at the top dose activity change, negative = inhibition, hits mostly inhibitors; 580,000 tested, 1.1% active; AID 1671190; also: potency is read from the fitted curve at half-maximal effect
Target sequence (P18054 whole entry, looked up): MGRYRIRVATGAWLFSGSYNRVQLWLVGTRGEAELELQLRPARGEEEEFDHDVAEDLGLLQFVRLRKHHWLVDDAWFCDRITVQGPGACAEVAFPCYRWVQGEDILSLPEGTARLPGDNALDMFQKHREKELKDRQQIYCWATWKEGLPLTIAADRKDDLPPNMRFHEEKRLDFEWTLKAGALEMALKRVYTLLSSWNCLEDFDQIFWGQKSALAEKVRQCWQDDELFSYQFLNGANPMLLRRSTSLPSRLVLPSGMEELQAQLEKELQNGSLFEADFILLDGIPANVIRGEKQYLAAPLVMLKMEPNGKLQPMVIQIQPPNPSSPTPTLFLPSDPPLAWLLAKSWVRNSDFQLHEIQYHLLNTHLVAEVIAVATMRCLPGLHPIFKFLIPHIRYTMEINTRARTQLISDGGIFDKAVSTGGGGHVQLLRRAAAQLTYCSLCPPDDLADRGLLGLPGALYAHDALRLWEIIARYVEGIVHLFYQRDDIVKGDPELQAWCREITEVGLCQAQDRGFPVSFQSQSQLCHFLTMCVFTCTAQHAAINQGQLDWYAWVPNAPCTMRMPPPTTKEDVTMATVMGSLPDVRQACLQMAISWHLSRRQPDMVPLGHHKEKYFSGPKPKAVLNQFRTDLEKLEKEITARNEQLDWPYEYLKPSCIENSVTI
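Hydroperoxide product was detected by ferrous iron/xylenol orange as the 573 to 405 nm absorbance ratio. Arachidonic acid at 40 uM (final) was turned over for 30 min at room temperature by 150 nM human 12hLO, pH 7.0 Hepes buffer, after 15 min compound preincubation.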
IL-1B inflam inh: inhibitors of inflammasome signaling (IL-1 beta secretion); THP-1 LPS/ATP IL-1B secretion, AlphaLISA, 16 h; hits give low values; activity change, % at 57.5 µM; 360,000 tested, 4.7% active; AID 743279; in the data active = activity change below about -50%; inconclusive = mostly about -30% to -49%
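Secreted IL-1B measured by AlphaLISA bead assay after 16 h compound exposure of THP-1 cells; compounds (final up to 57.5 uM) added 1 h before LPS (250 ng/mL) and ATP (1.25 mM) stimulation; lower signal means less secretion.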
HT1080-NT tox: kills 2HG-producing HT-1080-NT fibrosarcoma cells. Potency, µM (top dose mostly 46.1 µM), for inactives: at the top dose activity, negative = less viability, actives largely listed as cytotoxic. 360,000 tested, 1.6% active. HT-1080-NT fibrosarcoma viability, CellTiter-Glo ATP luminescence, 48 h;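 also: NT is the 2HG producing partner of a matched IDH1 knockdown line; potency is read from the fitted curve at half-maximal effect; 0% = DMSO-treated cells and -100% = media-only wells without cells; nearly all actives have a fitted effect of over 55% in size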
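Luminescent CellTiter-Glo readout after 48 hours of compound exposure at 37 degrees C defined viability of HT-1080-NT cells. Activity was normalized to DMSO wells and cell-free media wells; concentration-response curves were fitted and assigned curve classes.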
TDP1 cell CPT: DT40-hTDP1 cell growth loss with CPT; chicken DT40 Tdp1-/-;hTDP1 cells + 20 nM CPT, ATP luminescence, 48 h; Potency, µM (titrated, usually from 46.2 µM), inactives show at the highest dose activity change, negative = growth inhibition, most hits filed as inhibitors; 420,000 tested, 12% active; AID 686979; also: potency is read from the fitted curve at half-maximal effect; nearly all actives have a fitted effect of over 55% in size
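Chicken DT40 Tdp1-/- cells complemented with human TDP1, 400 cells/well, exposed to compounds plus 20 nM camptothecin for at least 48 h at 37 C; viability read as ATP content by CellTiter-Glo luminescence.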
HT1080 IDH1KD tx: HT-1080 IDH1 knockdown cell toxicity (counter line); HT-1080 IDH1 knockdown viability, ATP luminescence, 48 h; Potency, µM (series often up to 46.1 µM), for inactives: at the top dose activity, negative = toxicity, most hits filed as cytotoxic; 360,000 tested, 2% active; AID 686971;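 also: potency is read from the fitted curve at half-maximal effect; 0% = DMSO wells and -100% = cell-free medium wells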
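Using the IDH1-knockdown HT-1080 line run in the same batch and compound series as the NT line, viability after 48 h at 37 °C was determined by CellTiter-Glo luminescence and expressed as % activity.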
* marks the source's active call; other numbers are inactive results; u = inconclusive; x = not tested or not shown; [ ] = dose if it differs, or a comment. This excerpt belongs to a sample that is enriched for hits. Unless noted, calls follow the shape of the dose curve; as a rule, active = well fitted curve in the direction sought with a large enough effect; inconclusive = small, poorly fitted or top-dose-only effect, or another doubt; inactive = no such curve, though single readings can be large; an effect the other way counts as inactive or inconclusive. Unless noted, % is scaled to controls: 0 for no effect and ±100 for the full control effect.

SMILES	DT40 TDP1 no CPT	12-LOX inh	IL-1B inflam inh	HT1080-NT tox	TDP1 cell CPT	HT1080 IDH1KD tx
Cc1cc(C)cc(NC(=O)N2CCC(c3nc4ccccc4o3)CC2)c1	-26.8%	-0.3%	0.0	3.9%[9.24 µM]	u	7.9%
COc1ccc(-c2noc(CNC(=O)c3cc(OC)c(OC)c(OC)c3)n2)cc1	-4.8%	-13.8%	x	x	-0.1%	x
CC(=O)Oc1ccc(-c2cccc(C(=O)OCC(=O)N(C)c3ccccc3)c2)cc1	23.1µM*	10.4%	0.0	2.5%	u	11.2%
CCOc1cc(N2CCOCC2)c(OCC)cc1NC(=O)Cc1ccccc1	u	-5.5%	11.8	17.6%	-18.1%	2.8%
CC(=O)Nc1ccc2nc(-c3ccccn3)[nH]c2c1	0.9%	u	-5.9	3.9%	-23.4%	-1.8%
C=CCN1C(=O)/C(=C2/Sc3ccc(OC)cc3N2C)SC1=NCc1ccccc1	u	-1.4%	0.9	10.1%	u	2.7%
O=C(/C=C/c1ccc2c(c1)OCO2)NCCS(=O)(=O)N1CCN(c2ccccc2)CC1	u	10.1%	-15.0	u	-29.4%	7.31µM*
N#Cc1nc(-c2ccccc2Cl)oc1NC1CCCCC1	x	-11.5%	x	x	x	x
CCCCCCSc1ccc([C@@H]2[C@@H]3C(=O)N(CC)C(=O)[C@@H]3[C@]3(C(=O)OC)CCCCN23)cc1	20.6µM*	-29.9%	-16.7	0.0%	18.4µM*	5.1%
CCOC(=O)C(C(=O)OCC)C(Nc1cccc(Br)c1)c1ccccc1 (stereo not given)	u	0.0%	-68.4*	u	14.6µM*	u
CCC(C)Sc1ccc(-c2nc3ccccn3c2NCc2ccccc2)cc1OC (stereo not given)	u	x	-74.3*	u	u	u
CC1=C(c2ccc(Cl)cc2)[N+](=O)C(C)(C)N1[O-]	u	-10.0%	-3.0	-4.6%	16.4µM*	6.8%
COc1cc(OC)c(N(C)S(=O)(=O)c2cccc(C(=O)OCC(=O)c3c[nH]c4ccccc34)c2)cc1Cl	23.1µM*	-6.9%	13.2	-20.3%	u	u
O=C(NCCNC(=O)c1cc(Cl)ccc1Cl)c1ccco1	-12.0%	-11.4%	-5.2	20.3%	-1.5%	11.0%
CN(Cc1ccccc1N1CCCC1)C(=O)c1cc2cc(Cl)ccc2o1	-15.1%	136.1%	16.7	-0.2%[9.24 µM]	11.6µM*	-0.7%
O=C(CSc1cccc[n+]1[O-])CSc1cccc[n+]1[O-]	9.2µM*	6.9%	-19.6	1.03µM*	1.03µM*	0.517µM*
O=C(Cc1cccs1)N1CCN(c2ncnc3c2nnn3-c2ccc(F)cc2)CC1	x	-5.8%	x	x	x	x
Nc1ccc2nc(-c3ccccc3)cnc2c1	-23.0%	12.5%	-3.8	6.0%	0.2%	-1.3%
CC(C)CC(=O)Nc1nn2c(C(C)C)nnc2s1	x	-25.8%	x	x	x	x
CC1CCCN(C(C(=O)NC2CCCCC2)c2cc3c(cc2[N+](=O)[O-])OCO3)C1 (stereo not given)	u	-24.9%	-59.1*	-5.4%	u	-5.5%
Cc1ccc(NC(=S)Nc2ccc(C(C)C)cc2)cc1S(=O)(=O)N1CCCCCC1	16.4µM*	u	-88.9*	u	23.1µM*	20.6µM*
Cc1ccc(NC(=O)c2oc3ccc(S(=O)(=O)N(C)C4CCCCC4)cc3c2C)c(C)c1	14.6µM*	-11.6%	x	x	u	x
